Data on nine compounds can be found in PubChem BioAssay (Tox21).

“And” between values parts separate entries of the source, which are not always exact repeats. Identical values can stand only once. Results filed as inconclusive are left out. A structure can be active in one record and inactive in another. The source made the active and inactive calls. Unless noted, the call rests on the fitted dose curve; in most records, active means well fitted curve in the direction sought with a large enough effect in the repeat runs; inconclusive means weak or mixed curves; inactive means no such curve, though single readings can be large; an effect the other way counts as inactive or inconclusive.

A short description of assay [1]: qHTS assay to identify small molecule antagonists of the estrogen receptor alpha (ER-alpha) signaling pathway using the BG1 cell line in the presence of 0.1 nM 17-beta-estradiol - cell viability counter screen (AID 1259241). Further: nearly all actives have a fitted effect of over 40% in size. The method, boiled down:
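VM7Luc4E2 cells (endogenous ER-alpha, 4×ERE-luciferase), hormone-starved 5 days in charcoal-stripped FBS, were treated with compounds plus 0.1 nM 17beta-estradiol for 22 hr at 37C; viability read in same wells as CellTiter-Fluor live-cell protease fluorescence.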
Background: In qHTS, concentration-response curves come from the screen itself.

The nature of assay [2]: qHTS assay to identify small molecule antagonists of the androgen receptor (AR) signaling pathway using the MDA cell line in the presence of 0.5 nM R1881 - cell viability counter screen (AID 1259242). Further: nearly all actives have a fitted effect of over 45% in size. An outline of the steps:
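Cells seeded at 3,000/well and allowed 5 hr at 37C, 0% CO2 before compound transfer and R1881 (0.5 nM final) addition; 16 hr later, live-cell protease fluorescence indicated cytotoxicity.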

Assay [3] has as its target Estrogen receptor (Homo sapiens) (UniProt P03372). Kind of assay: qHTS assay to identify small molecule antagonists of the estrogen receptor alpha (ER-alpha) signaling pathway using the BG1 cell line in the presence of 0.1 nM 17-beta-estradiol (AID 1259244). Further: nearly all actives have a fitted effect of over 50% in size. The method, boiled down: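 Luciferase signal from VM7Luc4E2 ERE-reporter cells, co-dosed with test compound and 0.1 nM final 17beta-estradiol for 22 h, read with ONE-Glo.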

Assay [4] in a line: qHTS assay to identify small molecule phospholipidosis (PLD) inducers (AID 1259344; active means well fitted curve in the direction sought with a large enough effect; an effect the other way counts as inactive or inconclusive). An outline of the steps:
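Read-out is LipidTOX Red fluorescence (ex 595/em 615) imaged in HepG2 cells after 24 h compound exposure at 37 C, with Hoechst nuclear counterstain (ex 352/em 461) allowing per-cell normalisation.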

The nature of assay [5]: qHTS assay to identify small molecule HDAC inhibitors (AID 1259364).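 Further: wild-type HCT-116 cells with endogenous class I/II HDAC activity; top concentration of the series differs between compounds; nearly all actives have a fitted effect of over 45% in size.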 An outline of the steps:
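HCT-116 wt cells, 1,500/well, overnight attach. Compounds (DMSO) 2 h, 37 °C. HDAC-Glo I/II, 30 min RT. Luminescence.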

Assay [6] is described as follows: qHTS assay to identify small molecule HDAC inhibitors - cell viability counter screen (AID 1259365). Further: series mostly up to about 92 µM; nearly all actives have a fitted effect of over 50% in size. An outline of the steps:
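Wild-type HCT-116 cells were seeded at 1,500 per well, incubated overnight at 37 C, then exposed to compounds in DMSO for 2hr. Viability was read by CellTiter-Glo luminescence after 30min at room temperature.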

Assay [7] can be described thus: qHTS assay to identify small molecule antagonists of the sonic hedgehog signaling (Shh) pathway - cell viability counter screen (AID 1259367). Further: nearly all actives have a fitted effect of over 55% in size. The method, boiled down:
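Fluorescence read-out (CellTiter-Fluor, 1 hr at 37C) taken after 23 hr compound treatment of 3T3 Gli1-Luc cells stimulated with conditioned medium. Cells were seeded at 2,000 per well and pre-incubated 4 hr.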

A short description of assay [8]: qHTS assay to identify small molecule agonists of the sonic hedgehog signaling (Shh) pathway (AID 1259368; calls by dose curve; further: series mostly up to about 92 µM; nearly all actives have a fitted effect of over 15% in size). An outline of the steps:
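Following a 24 hr incubation with DMSO-dissolved compounds at 37 C, 5% CO2, Gli1-Luc NIH/3T3-derived cells received luciferase reagent for 30 min at room temperature prior to luminescence measurement.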

Assay [9] can be described thus: qHTS assay to identify small molecule antagonists of the sonic hedgehog signaling (Shh) pathway (AID 1259369; calls by dose curve; further: nearly all actives have a fitted effect of over 45% in size; further: potency means the concentration at half of the fitted maximal effect). The method, boiled down: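 Read-out is luminescence from a firefly luciferase gene controlled by the Gli1 response element, in 3T3Gli1-Luc cells pre-incubated 4hr then exposed to compounds and conditioned medium for 24hr.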
Assay [10] has as its target Estrogen receptor beta (Homo sapiens) (UniProt Q92731). Kind of assay: qHTS assay to identify small molecule agonists of the estrogen receptor beta (ER-beta) signaling pathway (AID 1259377; active means well fitted activation curve with a large enough effect in the signal ratio in the repeat runs, not every such curve was filed as active; the % refers to the signal ratio). The method, boiled down: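 ER-beta-UAS-bla HEK293T (GripTite) cells carrying a UAS-driven beta-lactamase reporter, in medium with 2% charcoal-stripped FBS, were exposed to compounds for 16 hr at 37C; LiveBLAzer B/G FRET substrate was then added and fluorescence read after 2 hours at room temperature.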

The target is the same in assay [11]. Kind of assay: qHTS assay to identify small molecule antagonists of the estrogen receptor beta (ER-beta) signaling pathway (AID 1259378; active means well fitted inhibition curve with a large enough effect in the signal ratio in the repeat runs, not every such curve was filed as active; the % refers to the signal ratio). The method, boiled down:
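ER-beta-UAS-bla HEK293T cells in 2% charcoal-stripped FBS medium treated with compound plus 1nM final 17-beta-estradiol for 16 hr at 37C. Beta-lactamase reporter read by FRET substrate fluorescence after 2 hours at room temperature.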

A short description of assay [12]: qHTS assay to identify small molecule agonists of the androgen receptor (AR) signaling pathway in the presence of an antagonist - cell viability counter screen (AID 1259379).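 Further: MDA-kb2 human breast cancer cells carrying an MMTV luciferase reporter; series mostly up to about 92 µM; nearly all actives have a fitted effect of over 25% in size.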 An outline of the steps: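 Each compound was tested at 15 concentrations on MDA-kb2 cells in the presence of 3.0uM nilutamide. Viability was measured by CellTiter-Fluor fluorescence after a 16 hr incubation at 37C in a CO2-free atmosphere.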

The nature of assay [13]: qHTS assay to identify small molecule agonists of the estrogen receptor beta (ER-beta) signaling pathway - cell viability counter screen (AID 1259380). Further: nearly all actives have a fitted effect of over 30% in size. The method, boiled down:
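Compounds dissolved in DMSO were pin-transferred onto ER-beta-UAS-bla HEK293T cells that had settled 6 hr, and exposure ran 16 hr at 37C. Following the reporter read, CellTiter-Glo luminescence after 30 min at room temperature indicated cytotoxicity.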

Assay [14] has as its target Estrogen receptor (Homo sapiens) (UniProt P03372). Kind of assay: qHTS assay to identify small molecule agonists of the estrogen receptor alpha (ER-alpha) signaling pathway in the presence of an antagonist (AID 1259383; calls by dose curve; further: top concentration of the series differs between compounds; nearly all actives have a fitted effect of over 15% in size). An outline of the steps:
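Luminescent ERE-luciferase reporter, VM7Luc4E2 cells (endogenous ER-alpha); 10.0nM ICI-182,780 final; 15-point compound titration; 22hr at 37C; ONE-Glo, 30min RT.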

Assay [15] can be described thus: qHTS assay to identify small molecule agonists or antagonists of the thyroid stimulating hormone receptor (TSHR) signaling pathway - wild type cell line counter screen (AID 1259384; calls by dose curve). An outline of the steps:
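Wild-type Hek293 cells, 800/well, 18 h at 37C, then compound with Ro20-1724 for 30 min RT. cAMP by HTRF (cAMP-d2/anti-cAMP cryptate), 1 h RT, fluorescence read. 15 concentrations, triplicates.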

Assay [16] is described as follows: qHTS assay to identify small molecule agonists of the sonic hedgehog signaling (Shh) pathway - cell viability counter screen (AID 1259366). Further: nearly all actives have a fitted effect of over 50% in size. An outline of the steps:
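NIH/3T3-derived 3T3 Gli1-Luc cells (stable Gli1-responsive firefly luciferase reporter) were seeded, rested 4 hr at 37 C/5% CO2, then exposed to compounds in DMSO for 24 hr; viability was read by CellTiter-Fluor fluorescence in the same wells.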

For assay [17], the target named is Androgen receptor (Homo sapiens) (UniProt P10275). In words: qHTS assay to identify small molecule antagonists of the androgen receptor (AR) signaling pathway using the MDA cell line in the presence of 0.5 nM R1881 (AID 1259243). Further: nearly all actives have a fitted effect of over 50% in size. The method, boiled down:
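Luminescence from an AR/GR-responsive MMTV-luciferase construct in MDA-kb2 breast carcinoma cells, read 30 min after ONE-Glo, following 16 hr co-treatment with compounds and 0.5 nM R1881.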

Assay [18] shares this target. In words: qHTS assay to identify small molecule agonists of the androgen receptor (AR) signaling pathway in the presence of an antagonist (AID 1259381; calls by dose curve; further: nearly all actives have a fitted effect of over 15% in size). The method, boiled down: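 Plated MDA-kb2 cells (3,000/well) were pre-incubated 5hr, given nilutamide (3.0uM final) or buffer, then dosed with compounds in DMSO at 15 concentrations. Luciferase activity was quantified by luminescence after 16hr at 37C.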

Assay [19] is described as follows: qHTS assay to identify small molecule antagonists of the estrogen receptor beta (ER-beta) signaling pathway - cell viability counter screen (AID 1259382). Further: series mostly up to about 92 µM; nearly all actives have a fitted effect of over 55% in size. The method, boiled down: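 CellTiter-Glo ATP luminescence measured after the LiveBLAzer read in the same wells; ER-beta-UAS-bla HEK293T cells, 16 hr compound treatment with 1nM 17-beta-estradiol agonist at 37C, 5% CO2.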

Sequence of Androgen receptor (Homo sapiens) (P10275 whole entry, looked up): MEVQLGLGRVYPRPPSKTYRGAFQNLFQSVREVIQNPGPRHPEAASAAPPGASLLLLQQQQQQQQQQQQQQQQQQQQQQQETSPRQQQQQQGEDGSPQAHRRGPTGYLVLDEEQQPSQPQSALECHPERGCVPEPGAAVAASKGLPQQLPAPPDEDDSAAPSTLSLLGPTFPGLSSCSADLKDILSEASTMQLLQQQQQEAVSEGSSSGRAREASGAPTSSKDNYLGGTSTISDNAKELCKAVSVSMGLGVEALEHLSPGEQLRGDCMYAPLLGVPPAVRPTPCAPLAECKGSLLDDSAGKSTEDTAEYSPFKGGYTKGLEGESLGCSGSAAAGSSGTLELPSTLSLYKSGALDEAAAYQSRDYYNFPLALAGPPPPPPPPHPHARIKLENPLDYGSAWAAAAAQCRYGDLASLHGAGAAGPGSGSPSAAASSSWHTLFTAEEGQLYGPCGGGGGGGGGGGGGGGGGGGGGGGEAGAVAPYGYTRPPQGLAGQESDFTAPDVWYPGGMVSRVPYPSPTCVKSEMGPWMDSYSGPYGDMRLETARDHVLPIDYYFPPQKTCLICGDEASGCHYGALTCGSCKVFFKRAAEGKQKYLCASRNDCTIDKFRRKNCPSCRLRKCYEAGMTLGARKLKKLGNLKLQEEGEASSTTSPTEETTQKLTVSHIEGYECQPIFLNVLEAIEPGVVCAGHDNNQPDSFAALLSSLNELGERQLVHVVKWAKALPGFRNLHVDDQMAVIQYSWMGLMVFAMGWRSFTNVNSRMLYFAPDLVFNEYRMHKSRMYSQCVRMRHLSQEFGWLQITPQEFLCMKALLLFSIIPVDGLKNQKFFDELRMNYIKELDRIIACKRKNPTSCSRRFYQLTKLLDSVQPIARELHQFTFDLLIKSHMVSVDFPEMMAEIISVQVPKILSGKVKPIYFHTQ
Sequence of Estrogen receptor (Homo sapiens) (P03372 whole entry, looked up): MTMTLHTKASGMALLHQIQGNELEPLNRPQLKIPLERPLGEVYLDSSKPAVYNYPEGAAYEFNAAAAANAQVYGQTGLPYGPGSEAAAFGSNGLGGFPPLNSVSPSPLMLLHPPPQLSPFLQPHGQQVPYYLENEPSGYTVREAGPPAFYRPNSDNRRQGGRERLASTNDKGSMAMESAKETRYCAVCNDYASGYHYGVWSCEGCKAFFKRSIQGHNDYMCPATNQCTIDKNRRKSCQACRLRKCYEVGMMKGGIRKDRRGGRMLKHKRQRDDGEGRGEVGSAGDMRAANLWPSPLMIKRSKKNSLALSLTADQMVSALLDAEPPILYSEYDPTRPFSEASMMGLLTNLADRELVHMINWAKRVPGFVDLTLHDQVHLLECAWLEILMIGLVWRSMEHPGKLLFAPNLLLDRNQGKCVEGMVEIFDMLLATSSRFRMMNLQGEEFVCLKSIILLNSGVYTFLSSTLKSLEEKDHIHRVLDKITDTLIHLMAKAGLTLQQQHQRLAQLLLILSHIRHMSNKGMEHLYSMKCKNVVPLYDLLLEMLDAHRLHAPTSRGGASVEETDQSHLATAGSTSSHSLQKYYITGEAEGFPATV
Sequence of Estrogen receptor beta (Homo sapiens) (Q92731 whole entry, looked up): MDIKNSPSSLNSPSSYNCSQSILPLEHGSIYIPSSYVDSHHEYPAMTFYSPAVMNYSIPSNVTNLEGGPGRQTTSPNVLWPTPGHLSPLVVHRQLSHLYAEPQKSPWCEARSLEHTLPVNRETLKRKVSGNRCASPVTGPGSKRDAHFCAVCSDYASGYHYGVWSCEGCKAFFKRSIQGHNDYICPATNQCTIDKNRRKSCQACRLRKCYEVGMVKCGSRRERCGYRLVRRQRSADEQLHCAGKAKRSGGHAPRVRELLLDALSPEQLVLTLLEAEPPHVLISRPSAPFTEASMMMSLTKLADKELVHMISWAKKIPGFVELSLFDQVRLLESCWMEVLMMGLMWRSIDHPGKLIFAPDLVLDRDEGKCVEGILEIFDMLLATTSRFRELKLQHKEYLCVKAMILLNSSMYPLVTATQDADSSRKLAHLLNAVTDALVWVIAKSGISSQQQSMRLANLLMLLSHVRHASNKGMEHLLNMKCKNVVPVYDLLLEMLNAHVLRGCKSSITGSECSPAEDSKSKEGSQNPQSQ

For `Nc1ccc(O)c(C(=O)O)c1`, the Potency entry in assay [1], in [2], in [3], in assay [5], in assay [7] and in [9] was “inactive” in each case. Also, the Potency result in assay [11], in assay [12], in assay [13] and in assay [14] was “inactive” each time. Also, the compound was classed as inactive in assay [4], in [6], in [8], in assay [10] and in assay [15].

Regarding `NC(N)=NC(=O)c1nc(Cl)c(N)nc1N`, the Potency result in assay [1], in assay [2], in [3], in [5], in assay [7] and in assay [9] was “inactive” each time. Besides, the Potency result in assay [11], in [12], in [13] and in assay [14] was “inactive” each time. The call in [4], in [6], in [8], in assay [10] and in assay [15] was inactive.

Take `CC1(C)[C@@H]2CC[C@@]1(C)C(=O)C2`: the Potency result in [1], in [2], in assay [3], in assay [5], in assay [16] and in assay [7] was “inactive” each time. The Potency entry in assay [9], in [11], in assay [12], in assay [13] and in assay [14] was “inactive” throughout. For the same compound, the compound was classed as inactive in assay [4], in assay [6], in assay [8], in assay [10] and in assay [15].

For the compound `CC(C)[C@@H]1CC[C@@H](C)C[C@H]1O`, the Potency result in assay [1], in assay [2], in [17], in [5], in assay [7] and in assay [11] was “inactive” throughout. Besides, the Potency result in assay [12], in [13], in assay [18] and in assay [19] was “inactive” in each case. Also, the compound was classed as inactive in [4], in assay [6], in assay [8], in assay [10] and in assay [15]. Moreover, the Potency entry in assay [9] is “inactive and 31.6 µM (active)”.

In the case of `O=NO`, the Potency result in [1], in [2], in assay [5], in assay [7], in assay [9] and in [12] was “inactive” throughout. The Potency entry in assay [13] is “inactive”. The call in assay [6], in [8] and in assay [15] was inactive.

On to `CC(=O)OCC(COC(C)=O)OC(C)=O`, for which the Potency result in assay [1], in assay [2], in assay [5], in [16], in assay [7] and in assay [9] was “inactive” throughout. The Potency entry in assay [11], in assay [12], in assay [13] and in assay [19] was “inactive” in each case. For the same compound, the call in assay [4], in assay [6], in [8], in [10] and in assay [15] was inactive.

Turning to `CC(O)CO` (stereo unspecified), the Potency result in assay [1], in assay [2], in [3], in assay [5], in assay [16] and in assay [7] was “inactive” throughout. The Potency entry in [9], in assay [12], in assay [13] and in assay [14] was “inactive” each time. Further, the compound was classed as inactive in assay [4], in assay [6], in assay [8] and in assay [15].

For `O=C(c1ccccc1)c1ccccc1`, the Potency entry in [1], in assay [2], in [17], in assay [5], in [16] and in assay [7] was “inactive” throughout. Further, the Potency result in assay [9], in assay [12], in [13] and in assay [18] was “inactive” each time. Further, the call in assay [4], in [6] and in assay [8] was inactive.

With `CC(=O)Nc1nnc(S(N)(=O)=O)s1`, the Potency result in assay [1], in assay [2], in assay [3], in assay [5], in [16] and in assay [7] was “inactive” in each case. The Potency result in assay [9], in assay [11], in assay [12], in assay [13], in assay [19] and in assay [14] was “inactive” throughout. For the same compound, the result in assay [4], in [6], in assay [8], in [10] and in assay [15] was inactive.
